Data on 14 molecules can be found in PubChem BioAssay.

Calls of active or inactive are those of the source.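 The calls were made as follows, unless noted: active = inhibition above 20% together with a positive visual image hit; inconclusive = visual image hit but inhibition not above 20%; inactive = no visual image hit.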 Where a SMILES comes first, the peptide text is derived from it. [ ]: non-standard residue; d: D form. The star is where a group is joined. ξ: configuration not given here. Cbz = O=C(OCc1ccccc1)*; ξK = NCCCCC(N)C(=O)O

Assay [1] is described as follows: inhibitors of TNFa-induced NFkB p65 translocation, primary screen, imaging, HUVEC, MLSMR starter and 10KST1 sets (AID 438).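 Also: compound added about 3h40 before a 20 min TNFalpha stimulation.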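 As to inhibition: signal is the nuclear over cytoplasmic p65 intensity ratio per well.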 Conditions: HUVEC TNFa-induced p65 nuclear translocation; cell count: measured here: nuclei count (cytotoxicity indicator), at 2.08 µM; inhibition: at 2 µM, stronger effect = higher value, 0% TNFa-plus-vehicle, 100% no-TNFa wells.
A short description of assay [2]: inhibitors of mutant huntingtin aggregation, primary screen, imaging, exon1htt(103Q)mCFP cells, high-content imaging (AID 483;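 active = visual image review flags a hit and inhibition of aggregation exceeds 20%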;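 also: compound exposure lasted 3 days before fixation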;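 as to nuclei count: percent of the per-plate median nuclei count of sample wells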). The settings on record: exon1htt(103Q)mCFP cell line, aggregate imaging, at 2 µM; inhibition of aggregation: stronger effect = higher value; nuclei count: measured here: cell count, toxicity.
Assay [3] can be described thus: inhibitors of E-selectin induction by TNFa, primary screen, imaging, HUVEC, immunofluorescence, MLSMR starter and 10KST1 sets (AID 487;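 active = visually confirmed hit in the image check and inhibition above 20%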;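 as to inhibition: signal is fraction of cell area covered by stained E-selectin grains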;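 as to nuclei count: 100% = median nuclei count of all wells on the same plate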). Conditions: HUVEC TNFalpha-induced E-selectin immunofluorescence imaging, at 2 µM; inhibition: stronger effect = higher value; nuclei count: measured here: cell number, toxicity.
Assay [4] has as its target Voltage-gated potassium channel subunit beta-2 (Rattus norvegicus) (UniProt P62483). The assay is described as follows: KvBeta enzyme negative modulators, primary screen, biochemical, NADPH fluorescence (AID 622;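 active = fluorescence slope higher than the sample average by over 3 SD, cut at about -0.22 in these data, passing the limit was not always enough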;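 also: slope of raw intensity against log time taken from 70 to 1610 s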). The settings on record: recombinant KvBeta, 4-cyanobenzaldehyde reduction, at 10 µM, stronger effect = higher value.
Assay [5] has the same target. The assay is described as follows: KvBeta positive modulators, primary screen, biochemical, NADPH fluorescence (AID 623;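 active = NADPH fluorescence slope more negative than the mean of all samples by about 3 SD, 99.7% confidence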;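 also: fluorescence intensity change per second fitted from 20 to 320 s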). The settings on record: Recombinant KvBeta, NADPH fluorescence decrease slope, 10 min; at 10 µM; stronger effect = lower value.
The target in assay [6] is Alpha-2C adrenergic receptor (Homo sapiens) (UniProt P18825). The experiment in a line: modulators of alpha2C/GIRK thallium flux, primary screen, cell-based, HEK293 alpha2C/GIRK1/2 (AID 624;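 active = fluorescence slope after compound addition differing from the mean of all screened samples at 99.7% confidence, in either direction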;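 also: slope of fluorescence ratio to pre-addition baseline per second over 15 to 24 s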). The settings on record: thallium flux BTC fluorescence, at 10 µM, actives lie on both sides.
Assay [7] is described as follows: inhibitors of Sendai virus-induced IRF3 signaling, primary screen, TLR/RLR signaling modifier project, cell-based, Sendai virus stimulus, luciferase, 10K MLSCN set (AID 602276;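 active = inhibition at or above 50% at 10 µM; inactive = inhibition below 50%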;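 also: firefly luciferase from ISG56 promoter only with Renilla not read in this screen; 0% = Sendai virus plus DMSO and 100% = medium plus DMSO without virus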). The settings on record: HEK293 RL24 IRF3 luciferase reporter, at 10 µM, stronger effect = higher value. (Reporter assays use an easily measured gene product as a stand-in for the process of interest.)

Assay [8] in a line: inhibitors of poly I:C-induced TLR3 signaling, primary screen, cell-based, poly I:C stimulus, luciferase, 10K MLSCN set (AID 602277;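 active = inhibition of the reporter signal at or above 50%; inactive = inhibition below 50%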). The settings on record: HEK293-TLR3 RL24 IRF3 luciferase reporter, at 10 µM, stronger effect = higher value.

Voltage-gated potassium channel subunit beta-2 (Rattus norvegicus), sequence (P62483 whole entry, looked up): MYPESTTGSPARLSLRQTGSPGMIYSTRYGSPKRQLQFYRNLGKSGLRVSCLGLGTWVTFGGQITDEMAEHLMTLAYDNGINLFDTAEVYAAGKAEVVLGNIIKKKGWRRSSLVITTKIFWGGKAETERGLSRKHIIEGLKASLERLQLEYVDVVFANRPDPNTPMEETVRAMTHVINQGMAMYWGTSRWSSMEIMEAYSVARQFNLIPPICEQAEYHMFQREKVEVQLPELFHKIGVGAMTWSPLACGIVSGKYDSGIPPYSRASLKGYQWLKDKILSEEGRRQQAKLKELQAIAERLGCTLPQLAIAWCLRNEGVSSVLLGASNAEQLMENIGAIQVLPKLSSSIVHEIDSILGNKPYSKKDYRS
Alpha-2C adrenergic receptor (Homo sapiens), sequence (P18825 whole entry, looked up): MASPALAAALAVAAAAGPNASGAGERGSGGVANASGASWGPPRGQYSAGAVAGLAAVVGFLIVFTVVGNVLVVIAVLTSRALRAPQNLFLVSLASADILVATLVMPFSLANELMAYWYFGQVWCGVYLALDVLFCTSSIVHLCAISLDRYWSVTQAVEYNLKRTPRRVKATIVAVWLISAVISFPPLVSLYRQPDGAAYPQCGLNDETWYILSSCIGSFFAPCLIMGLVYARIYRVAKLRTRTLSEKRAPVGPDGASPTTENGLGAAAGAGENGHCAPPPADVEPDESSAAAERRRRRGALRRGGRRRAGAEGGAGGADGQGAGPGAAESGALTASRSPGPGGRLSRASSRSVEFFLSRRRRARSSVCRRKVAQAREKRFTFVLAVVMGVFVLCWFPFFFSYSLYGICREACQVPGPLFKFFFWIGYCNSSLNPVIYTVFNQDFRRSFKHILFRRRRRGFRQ

In general, inhibition refers to the drop in the measured response relative to a control, in per cent. Regarding `COc1ccc(Cl)cc1S(=O)(=O)N1CCN(c2ccc(F)cc2)CC1`, in assay [1], the cell count was 657. Further, the inhibition in assay [1] was -1.1% (inactive); in assay [3], 36.7% (inactive); in assay [7], 46.4% (inactive); in assay [8], 0.0275% (inactive). Besides, the inhibition of aggregation in assay [2] is -29.1% (inactive). Also, the nuclei count worked out at 101% in assay [2] and 137% in assay [3]. Further, in assay [4], the fluorescence slope was -0.319 (inactive). The NADPH fluorescence slope in assay [5] is -1.3e-05 (inactive). For the same molecule, the slope in assay [6] is 0.00495 (inactive).
Take `CC1CCC2C(C1)c1sc(=O)[nH]c1SC2(C)C` (centres undefined): the cell count in assay [1] came out at 815. Further, the inhibition in assay [1] is -7.3% (inactive); in assay [3], -18.7% (inactive); in assay [7], -1.58% (inactive); in assay [8] it was 10.1% (inactive). Besides, the inhibition of aggregation in assay [2] is 16.6% (inactive). In addition, the nuclei count in assay [2] amounted to 98.3%; in assay [3] it was 116%. For the same molecule, the fluorescence slope in assay [4] was -0.365 (inactive). Also, in assay [5], the NADPH fluorescence slope is 2e-05 (inactive). Also, the slope in assay [6] is 0.00605 (inactive).
Take `COC(=O)C(CCCCNC(=O)OCc1ccccc1)NC(=O)CN` (centres undefined) (H-Gly-[ξK](Cbz)-OMe): the cell count in assay [1] came out at 529. The inhibition in assay [1] was -6.5% (inactive); in assay [3], -14% (inactive); in assay [7], 4.8% (inactive); in assay [8], 6.56% (inactive). For the same molecule, the inhibition of aggregation in assay [2] is 11.4% (inactive). The values for the nuclei count in assay [2] and in assay [3] were 104% and 71.3%, respectively. The fluorescence slope in assay [4] was -0.623 (inactive). Further, the NADPH fluorescence slope in assay [5] was -2.9e-05 (inactive). Further, the slope in assay [6] is 0.00756 (inactive).
Regarding `Cc1ccc2c(CNCc3ccco3)cc(=O)oc2c1`, in assay [1], the cell count came out at 712. For the same molecule, the inhibition was 7.3% (inactive) in assay [1], -10.2% (inactive) in assay [3], -18.6% (inactive) in assay [7] and -70.4% (inactive) in assay [8]. Further, the inhibition of aggregation in assay [2] is 21.5% (inactive). The nuclei count amounted to 87.6% in assay [2] and 96.6% in assay [3]. Besides, the fluorescence slope in assay [4] was -0.519 (inactive). Also, the NADPH fluorescence slope in assay [5] was -1.9e-05 (inactive). For the same molecule, the slope in assay [6] was 0.00495 (inactive).
`FC(F)Oc1ccc(-c2csc(Cc3nnc4n3CCCCC4)n2)cc1`: the cell count in assay [1] came to 578. Moreover, the inhibition in assay [1] was -3.5% (inactive); in assay [3], 84.7% (active); in assay [7], -0.365% (inactive); in assay [8], -11.8% (inactive). Also, in assay [2], the inhibition of aggregation was -9% (inactive). The nuclei count in assay [2] amounted to 113%; in assay [3] it was 83.2%. Besides, the fluorescence slope in assay [4] was -0.535 (inactive). The NADPH fluorescence slope in assay [5] is 7.5e-06 (inactive). In assay [6], the slope was 0.00442 (inactive).
Turning to `CCN(CC)S(=O)(=O)c1ccc(S(=O)(=O)N(Cc2ccccn2)Cc2ccco2)cc1`, the cell count in assay [1] was 322. Also, the inhibition in assay [1] is -0.8% (inactive); in assay [3] it was -68.2% (inactive); in assay [7], 6.58% (inactive); in assay [8], 18.5% (inactive). Moreover, the inhibition of aggregation in assay [2] is -9.2% (inactive). For the same molecule, the nuclei count in assay [2] was determined as 112%; in assay [3] it was 123%. In addition, the fluorescence slope in assay [4] is -0.608 (inactive). Also, the NADPH fluorescence slope in assay [5] was 6.2e-06 (inactive). Further, the slope in assay [6] was 0.00512 (inactive).
Regarding `CC(C)OC(=O)c1ccc(NC(=O)C2C3CC4OC(=O)C2C4C3)cc1` (centres undefined), the cell count in assay [1] stood at 324. The inhibition in assay [1] was -10.5% (inactive); in assay [3] it was -115% (inactive); in assay [7], -44.9% (inactive); in assay [8], -88.7% (inactive). The inhibition of aggregation in assay [2] is -9.4% (inactive). Moreover, the figures for the nuclei count in assay [2] and in assay [3] were 103% and 151%, respectively. The fluorescence slope in assay [4] is -0.327 (inactive). The NADPH fluorescence slope in assay [5] is -6e-05 (inactive). Besides, the slope in assay [6] is 0.00657 (inactive).
On to `COc1ccccc1Cn1c(-c2ccco2)nc2nc3ccccc3nc21`, for which, in assay [1], the cell count was 612. Moreover, the inhibition was -10.5% (inactive) in assay [1], -13.1% (inactive) in assay [3], 1.34% (inactive) in assay [7] and -13.9% (inactive) in assay [8]. Besides, the inhibition of aggregation in assay [2] was -8.4% (inactive). The nuclei count in assay [2] was 109%; in assay [3], 117%. Moreover, the fluorescence slope in assay [4] is -0.366 (inactive). In addition, the NADPH fluorescence slope in assay [5] is -7.7e-06 (inactive). Moreover, in assay [6], the slope was 0.00597 (inactive).
As to `N#CC1=C(N)S[C@H](C(=O)C23CC4CC(CC(C4)C2)C3)[C@H]1c1ccncc1`, the cell count in assay [1] was determined as 297. For the same molecule, the inhibition was 2.4% (inactive) in assay [1], -10.8% (inactive) in assay [3], 11.9% (inactive) in assay [7] and 23.4% (inactive) in assay [8]. For the same molecule, the inhibition of aggregation in assay [2] is -16.4% (inactive). In addition, the nuclei count came out at 105% in assay [2] and 111% in assay [3]. Moreover, the fluorescence slope in assay [4] was -0.482 (inactive). For the same molecule, the NADPH fluorescence slope in assay [5] is -1.6e-05 (inactive). The slope in assay [6] was 0.0041 (inactive).
On to `CC(O)c1c(OCc2ccccc2)ncnc1OCc1ccccc1` (centres undefined), for which, in assay [1], the cell count is 426. Moreover, the inhibition is 0.5% (inactive) in assay [1], -36.1% (inactive) in assay [3], 10.6% (inactive) in assay [7] and 20.8% (inactive) in assay [8]. Besides, the inhibition of aggregation in assay [2] was -7.1% (inactive). In addition, the nuclei count in assay [2] worked out at 65.7%; in assay [3], 115%. Also, the fluorescence slope in assay [4] was -0.44 (inactive). The NADPH fluorescence slope in assay [5] is -0.000123 (inactive). In assay [6], the slope was 0.00502 (inactive).
In the case of `O=C(c1ccccc1-c1nc(-c2ccccc2)no1)N1CCCC1`, the cell count in assay [1] was 600. In addition, the inhibition is -8.6% (inactive) in assay [1], 51% (inactive) in assay [3], -20.5% (inactive) in assay [7] and -38.1% (inactive) in assay [8]. The inhibition of aggregation in assay [2] was 0.7% (inactive). Further, the nuclei count in assay [2] amounted to 90.5%; in assay [3], 85.6%. Further, the fluorescence slope in assay [4] was -0.534 (inactive). For the same molecule, the NADPH fluorescence slope in assay [5] is -2.8e-05 (inactive). Besides, the slope in assay [6] was 0.00572 (inactive).
Consider `CCOC(=O)CC(=O)Nc1c(C)cc(C)cc1C`, for which the cell count in assay [1] was found to be 270. The inhibition in assay [1] is 7.5% (inactive); in assay [3] it was 6.5% (inactive); in assay [7] it was -9.54% (inactive); in assay [8], 2.4% (inactive). In addition, in assay [2], the inhibition of aggregation is 12.8% (inactive). Also, the figures for the nuclei count in assay [2] and in assay [3] were 87.4% and 105%, respectively. For the same molecule, the fluorescence slope in assay [4] was -0.416 (inactive). In assay [5], the NADPH fluorescence slope is 6.4e-05 (inactive). Moreover, in assay [6], the slope was 0.00527 (inactive).
Turning to `COc1ccccc1OCCSc1nc2ccccc2c(=O)[nH]1`, the cell count in assay [1] was found to be 361. For the same molecule, the inhibition in assay [1] is 3.5% (inactive); in assay [3], -49.6% (inactive); in assay [7], -4.62% (inactive); in assay [8], -5.54% (inactive). The inhibition of aggregation in assay [2] was -4.7% (inactive). The nuclei count in assay [2] is 89.3%; in assay [3], 86.8%. Further, the fluorescence slope in assay [4] is -0.35 (inactive). Also, in assay [5], the NADPH fluorescence slope is -5.3e-05 (inactive). Moreover, in assay [6], the slope was 0.00628 (inactive).
As for `CCc1cccc(NC(=O)C2CCCN(S(=O)(=O)c3c(C)[nH]c(=O)[nH]c3=O)C2)c1` (centres undefined), the cell count in assay [1] amounted to 325. Besides, the inhibition in assay [1] was -10.3% (inactive); in assay [3], -57.4% (inactive); in assay [7], 9.85% (inactive); in assay [8] it was 23.9% (inactive). Moreover, the inhibition of aggregation in assay [2] was 0.8% (inactive). For the same molecule, the nuclei count in assay [2] stood at 106%; in assay [3] it was 104%. Further, the fluorescence slope in assay [4] was -0.405 (inactive). Further, the NADPH fluorescence slope in assay [5] was -3.6e-05 (inactive). In addition, in assay [6], the slope is 0.0033 (inactive).
